Data on 23 molecules can be found in the supplement of paper PMC10127200.

Counter-ions that a name gives are not always drawn.

Holding throughout (test): Euclidean distance of Cell Painting phenotypic profile (signed KS, 77 features) to DMSO centroid (dimensionless distance); 5 or 10 uM (library dependent); higher = stronger phenotypic change vs DMSO (phenoactivity)
Common to all, as to conditions: 48 h

The subject of one test is 786-O. The method in brief: (§1)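 Harmony extracted 77 features from 20X confocal images (9 fields/well) of stained cells, scoring each as a signed Kolmogorov-Smirnov statistic against same-plate vehicle wells. The cells, five cancer lines and a healthy fibroblast line, had received library compounds for 48 h at 10 or 5 uM depending on library, with 0.1% DMSO final. Phenoactivity is the Euclidean distance from each plate-position-corrected, correlation-weighted, top-dose replicate-averaged profile to the median vehicle profile.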

Another test deals with A549. The essentials: as §1
For a further test, the system named is DU145. The essentials:
as §1

The test system of a further test is FB. The essentials:
as §1

Another test concerns HEPG2. The method in brief:
as §1

The next test relates to OVCAR4. The method in brief:
as §1

Consider `Cc1ccccc1C(C(=O)NC1CCCCC1)N(C(=O)Cn1ccnc1C)c1cccc(F)c1` (stereo not drawn), for which the Euclidean distance in the test with 786-O worked out at 1.02; in the test on A549 it was 1.06; with DU145, 1.01; with FB, 1.52; with HEPG2 it was 0.839; in the test with OVCAR4, 1.59.

In the case of `N#Cc1ccnc(N2C(=O)CC[C@H]2C(=O)N(c2cncc(F)c2)[C@H](C(=O)NC2CC(F)(F)C2)c2ccccc2Cl)c1` [Ivosidenib (AG-120)], the Euclidean distance worked out at 0.973 in the test on 786-O; 0.609 with A549; 1.95 in the test on DU145; 1.1 in the test with FB; 0.986 with HEPG2; 1.55 with OVCAR4.

`CC1(C)CC(=O)c2c(C(F)(F)F)nn(-c3ccc(C(N)=O)c(N[C@H]4CC[C@H](O)CC4)c3)c2C1`: the Euclidean distance in the test on 786-O is 3.06; in the test on A549, 2.99; with DU145, 3.09; in the test on FB, 3.59; in the test on HEPG2 it was 3.83; in the test with OVCAR4, 2.73.

With `CC(COc1ccccc1)NC(C)C(O)c1ccc(O)cc1` (stereo not drawn) [Isoxsuprine hydrochloride], the Euclidean distance amounted to 1.44 in the test with 786-O; 0.704 in the test with A549; 0.854 in the test on DU145; 1.28 in the test on FB; 0.54 in the test with HEPG2; 1.1 with OVCAR4.

As for `Nc1ccn([C@H]2CC[C@@H](CO)O2)c(=O)n1` [Zalcitabine], the Euclidean distance is 1.06 with 786-O; 0.768 in the test on A549; 1.6 with DU145; 0.942 in the test with FB; 2.07 in the test on HEPG2; 1.13 in the test with OVCAR4.

For `CC(=O)N1CCN(c2ccc(OCC3COC(Cn4ccnc4)(c4ccc(Cl)cc4Cl)O3)cc2)CC1` (stereo not drawn) [Ketoconazole], the Euclidean distance in the test on 786-O stood at 1.55; in the test on A549, 0.896; with DU145, 2.29; with FB it was 0.789; in the test on HEPG2 it was 0.391; in the test on OVCAR4, 0.644.

On to `CN[C@H]1CN(c2ccc3c(=O)c(C(=O)O)cn(-c4nccs4)c3n2)C[C@@H]1OC` [Voreloxin (SNS-595) hydrochloride], for which the Euclidean distance in the test on 786-O was 3.32; in the test with A549, 3.76; in the test on DU145, 2.41; with FB, 3.35; in the test with HEPG2 it was 2.43; with OVCAR4, 3.8.

Take `COc1cc(O)c(C(=O)Nc2nc(C(=O)NCCN(C(C)C)C(C)C)cs2)cc1OC` [Acotiamide]: the Euclidean distance with 786-O amounted to 1.22; in the test with A549, 0.413; in the test on DU145, 0.881; in the test with FB, 0.785; in the test on HEPG2, 0.356; in the test with OVCAR4, 0.831.

`CN(C)CC[C@H](CSc1ccccc1)Nc1ccc(S(=O)(=O)NC(=O)c2ccc(N3CCN(Cc4ccccc4-c4ccc(Cl)cc4)CC3)cc2)cc1[N+](=O)[O-]`: the Euclidean distance amounted to 0.812 with 786-O; 2.83 in the test on A549; 1.36 in the test on DU145; 0.853 with FB; 0.522 with HEPG2; 1.01 with OVCAR4.

Regarding `COc1ccc(/C=C/C(=O)Nc2ccccc2C(=O)O)cc1OC` [Trans-Tranilast], the Euclidean distance in the test with 786-O stood at 1.43; in the test with A549 it was 0.649; in the test on DU145, 0.604; in the test on FB, 1.18; with HEPG2 it was 0.865; in the test on OVCAR4 it was 0.917.

As for `CN(C)[C@@H]1C(O)=C(C(N)=O)C(=O)[C@@]2(O)C(O)=C3C(=O)c4c(O)ccc(Cl)c4[C@@](C)(O)[C@H]3C[C@@H]12` [Chlortetracycline HCl], the Euclidean distance in the test on 786-O stood at 1.45; in the test with A549 it was 0.912; in the test with DU145, 1.04; in the test on FB, 0.904; in the test with HEPG2, 0.464; with OVCAR4, 1.05.

`C[C@@H]1C[C@H]2[C@@H]3CCC4=CC(=O)C=C[C@]4(C)[C@@]3(F)[C@@H](O)C[C@]2(C)[C@@]1(O)C(=O)CO` [Dexamethasone (DHAP)]: the Euclidean distance was found to be 1.45 with 786-O; 2.32 in the test with A549; 2.14 in the test on DU145; 1.75 in the test with FB; 0.718 with HEPG2; 1.86 in the test on OVCAR4.

For the molecule `CN(C)CC(=O)Nc1ccc2[nH]c(=O)c3ccccc3c2c1`, the Euclidean distance turned out to be 1.25 in the test on 786-O; 1.08 in the test on A549; 0.921 in the test with DU145; 1.3 with FB; 1.34 with HEPG2; 1.07 in the test with OVCAR4.

For the molecule `COc1ccnc(C[S+]([O-])c2nc3cc(OC(F)F)ccc3[nH]2)c1OC` (stereo not drawn) [Pantoprazole sodium], the Euclidean distance amounted to 0.766 in the test with 786-O; 0.778 with A549; 1.1 in the test on DU145; 1.01 in the test on FB; 1.03 with HEPG2; 0.752 with OVCAR4.

With `CC(C)OC(=O)CCC/C=C\C[C@@H]1[C@@H](/C=C/[C@@H](O)COc2cccc(C(F)(F)F)c2)[C@H](O)C[C@@H]1O` [Travoprost], the Euclidean distance in the test with 786-O came out at 0.945; in the test on A549, 0.886; with DU145, 0.732; in the test on FB it was 1.11; in the test with HEPG2, 1.07; with OVCAR4, 1.25.

On to `c1ccc2c(c1)CCCC2C1=NCCN1` (stereo not drawn) [Tetrahydrozoline HCl], for which the Euclidean distance is 0.978 in the test with 786-O; 0.966 in the test on A549; 0.786 in the test on DU145; 0.944 in the test on FB; 0.601 in the test with HEPG2; 1.78 in the test on OVCAR4.

In the case of `CN1CCN(C(=O)c2cc3cc(Cl)ccc3[nH]2)CC1`, the Euclidean distance in the test on 786-O was 1.14; in the test with A549, 0.827; with DU145, 0.611; in the test with FB, 0.998; in the test with HEPG2, 0.507; in the test with OVCAR4, 1.17.

Regarding `CCOc1ccn(-c2ccc(F)cc2)c(=O)c1C(=O)Nc1ccc(Oc2ccnc(N)c2Cl)c(F)c1`, the Euclidean distance in the test on 786-O was 1.2; in the test on A549, 3.4; in the test on DU145 it was 1.66; in the test with FB, 2.27; with HEPG2 it was 1.66; in the test with OVCAR4 it was 2.55.

On to `CN1CCN2c3ccccc3Cc3ccccc3C2C1` (stereo not drawn) [Mianserin HCl], for which the Euclidean distance in the test on 786-O was 2.29; in the test on A549 it was 2.41; with DU145, 0.876; in the test with FB, 2.86; in the test on HEPG2, 1.34; with OVCAR4, 2.29.

In the case of `CC(C)=CCC/C(C)=C/CC/C(C)=C/CC/C(C)=C/CC/C(C)=C/CC/C(C)=C/CC1=C(C)C(=O)c2ccccc2C1=O` [Vitamin K2], the Euclidean distance came out at 1.17 with 786-O; 1.16 with A549; 1.1 with DU145; 0.823 in the test on FB; 0.747 in the test on HEPG2; 1.54 with OVCAR4.

With `O=C(O[C@@H]1C[C@@H]2C[C@H]3C[C@H](C1)N2CC3=O)c1c[nH]c2ccccc12` [Dolasetron], the Euclidean distance turned out to be 1.37 in the test with 786-O; 2.35 with A549; 2.37 with DU145; 1.37 in the test with FB; 0.624 in the test on HEPG2; 2.04 in the test with OVCAR4.

Take `NC(=O)c1cnc(N[C@@H]2CCCC[C@@H]2N)nc1Nc1cccc(-n2nccn2)c1`: the Euclidean distance turned out to be 1.35 in the test with 786-O; 2.72 with A549; 1.89 with DU145; 2.25 in the test with FB; 2.24 with HEPG2; 2.83 with OVCAR4.

As for `C=CC(=O)Nc1cccc(Oc2nc(Nc3ccc(N4CCN(C)CC4)cc3OC)ncc2Cl)c1`, the Euclidean distance with 786-O was 1.32; in the test with A549, 1.34; in the test on DU145, 1.43; with FB, 0.99; in the test on HEPG2 it was 1.05; in the test with OVCAR4 it was 1.98.
